Bioassay records from PubChem BioAssay.
Pyk2 oligo antag: antagonists of human Pyk2 oligomerization. Q14289. Q293 cells, Pyk2 FERM NanoBiT luminescence; active compounds read low. z-score (the deposit names both 25 µM and 10 µM). hit rate 0.83% among 99,000;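 active = Z-score of -3 or lower, scaled per plate to the spread of control and sample wells; inactive = z-score above -3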;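 also: negative z-score means lost luminescence so less FERM oligomerization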
CYP2C9 act: increases human cytochrome P450 2C9 activity; P11712; recombinant CYP2C9, luciferin-H conversion, luminescence; active compounds read high; factor 1 = untreated enzyme, 0 = blocked; activation factor at 5 µM; hit rate 1.4% among 96,000; AID 1024;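 active = activation factor of 2 or more for CYP2C9 at a 5 µM dose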;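 also: 0 = sulfaphenazole-blocked wells and 1 = vehicle-only wells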
Target sequence (P11712 whole entry, looked up): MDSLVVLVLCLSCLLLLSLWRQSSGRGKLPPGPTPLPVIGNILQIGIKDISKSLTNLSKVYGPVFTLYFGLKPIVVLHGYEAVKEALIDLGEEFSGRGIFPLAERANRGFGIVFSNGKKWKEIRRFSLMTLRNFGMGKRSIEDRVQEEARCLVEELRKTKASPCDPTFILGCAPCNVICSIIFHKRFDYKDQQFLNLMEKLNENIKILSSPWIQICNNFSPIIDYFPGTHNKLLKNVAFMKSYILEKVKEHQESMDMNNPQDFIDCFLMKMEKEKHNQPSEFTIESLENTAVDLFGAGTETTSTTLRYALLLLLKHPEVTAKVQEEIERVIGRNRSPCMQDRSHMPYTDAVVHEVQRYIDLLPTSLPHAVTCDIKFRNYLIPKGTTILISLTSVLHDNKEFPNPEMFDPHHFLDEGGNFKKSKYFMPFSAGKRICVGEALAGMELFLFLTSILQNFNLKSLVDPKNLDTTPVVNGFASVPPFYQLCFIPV
CYP2C19 inh: human CYP2C19 inhibition | P33261 | CYP2C19 Supersomes, luciferin-H EGE luminescence, 30 min | inhibition, % at 5 µM | hit rate 21% among 96,000;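 active = CYP2C19 inhibition above a set limit at 5 µM in the primary screen, cut at about 50% in these data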;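 also: plate controls were negative control wells for no effect and 2.5 mM tranylcypromine positive control for full effect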
CYP2C19 act: cytochrome P450 2C19 (human) activation. P33261. recombinant CYP2C19, luciferin-H EGE luminescence; active compounds read high; 0 = fully inhibited enzyme, 1 = untreated enzyme. activation factor at 5 µM. 96,000 tested, under 10 active. AID 1025;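 active = activation factor of at least 2 at 5 µM in the primary screen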;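 also: 0 = wells with 2.5 mM tranylcypromine and 1 = vehicle-only wells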
CYP2C9 inh: human CYP2C9 inhibition. P11712. CYP2C9 Supersomes, luciferin-H conversion, luminescence. inhibition, % at 5 µM. hit rate 20% among 96,000;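 active = blocking of liver enzyme CYP2C9 beyond about 50% at 5 µM, limit read from the data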
Numbers without * were called inactive; . = no result shown. Sampled rows, rich in hits. Any-hit rate of the full collection: about 28%.

SMILES	Pyk2 oligo antag	CYP2C9 act	CYP2C19 inh	CYP2C19 act	CYP2C9 inh
CCn1c(C(=O)NCc2ccccn2)cc2sccc21	0.52	0.7	65.9*	0.3	27.0
CC(C)(C)C(=O)/C(C#N)=c1\s/c(=C\c2ccncc2)c(=O)n1CCCN1CCOCC1	.	0.8	32.1	0.7	21.9
O=C(CN1CCN(C2CCCCC2)CC1)NCCC1=CCCCC1	1.37	0.8	15.6	0.8	21.4
COc1ccc(S(=O)(=O)Nc2cc(Cl)ccc2OC)cc1	-0.09	0.6	99.3*	0	37.6
COc1nc(N2CCCCCC2)nc(N2CCCCCC2)n1	-1.02	0.5	46.5	0.5	50.8*
CCC1SC(=NC(=O)c2ccc(Cl)c(Cl)c2)NC1=O (stereo not drawn)	0.2	0.4	-3.2	1	57.5*
Cc1c(-c2cccs2)[n+](=O)c2c(n1[O-])CCCC2	-0.1	.	.	.	.
O=C(CCN1CCC(c2ccccc2)C1)c1cccs1 (stereo not drawn)	1.71	0.8	78.2*	0.2	24.9
O=C(NCc1ccc2c(c1)OCO2)C1CCN(S(=O)(=O)c2ccc(Br)s2)CC1	1.18	0.5	64.6*	0.4	45.5
COc1ccc(C(=O)NC(C)c2nnc(SCC(=O)Nc3nc4ccccc4s3)n2C)cc1 (stereo not drawn)	0.43	0.3	65.4*	0.3	72.1*
Cc1ccc(S(=O)(=O)N(CC(=O)N2CCC(C)CC2)Cc2ccccc2F)cc1	-1.25	0.2	83.6*	0.2	79.4*
c1ccc(C(CN2CCOCC2)c2ccccc2)cc1	0.7	0.8	58.4*	0.4	15.4
C=CCn1c2ccccc2c2nnc(SCC(=O)Nc3cc(C)on3)nc21	-0.42	0.4	28.3	0.7	55.2*
CC1(C)CC(=O)c2c(nc(SCC(=O)Nc3nsc(-c4ccccc4)n3)c(C#N)c2-c2ccccc2)C1	-1.71	0.2	54.4*	0.5	84.9*
O=C(Cn1ncc2c3ccccc3n(Cc3ccccc3)c2c1=O)N1CCN(c2ncccn2)CC1	-0.44	0.2	98.3*	0	76.9*
c1ccc(-c2nnc(CN3CCC4(CC3)OCCO4)o2)cc1	0.03	1	53.0*	0.5	3.0
CCN(CC)P1(=O)OC(c2cc(OC)c(OC)c(OC)c2)=Nc2c1c(C)nn2-c1ccccc1 (stereo not drawn)	3.69	0	78.4*	0.2	96.4*
CSc1nc2ccc3nc(NC(=O)c4ccccc4)sc3c2s1	.	1.1	-10.3	1.1	-6.8
Cc1sc2nc(CN3CCOCC3)nc(Oc3ccc(NC(=O)c4ccco4)cc3)c2c1C	-0.19	.	.	.	.
O=C(O)C1CC(=O)N(c2ccc(Br)cc2)C1 (stereo not drawn)	1.78	1.2	-15.3	1.2	-20.0
O=C(Cn1cccc1C(=O)c1ccccc1)NCc1cccs1	1.26	1	73.2*	0.3	1.5
Cc1cc(N2CCCC2=O)cc(C)c1S(=O)(=O)NCCOc1ccccc1	1.22	0.1	88.4*	0.1	91.5*
COC(=O)c1ccc(CSc2nnc(NCc3ccccc3)s2)o1	-0.47	0.7	23.6	0.8	26.1
C=C(C)C(=O)Nc1ccc(OC(F)(F)C(F)F)c(NC(=O)C(=C)C)c1	-0.07	1	-6.8	1.1	-1.3
COc1ccc(-n2c(=O)c3ccccc3n(CC(=O)NC3CCCC3)c2=O)c(OC)c1	-0.5	1.1	-13.8	1.1	-5.6
SMILES	Pyk2 oligo antag	CYP2C9 act	CYP2C19 inh	CYP2C19 act	CYP2C9 inh
Cc1csc2nc(CNS(=O)(=O)c3ccc4c(c3)CCCC4)cn12	.	2*	54.3*	0.5	-103.1
O=C(c1ccco1)N1CCN(C(c2ccccc2F)c2nnnn2Cc2cccs2)CC1 (stereo not drawn)	-1.03	0.9	8.4	0.9	14.0
O=C(CN1C(=O)c2ccccc2S1(=O)=O)N1CCOCC1	0.1	1	5.7	0.9	-1.4
CCCCn1cnc2sc3c(c2c1=N)CCCC3	0.34	1	59.8*	0.4	-0.9
Cc1ccccc1NC(=O)c1cc(S(=O)(=O)N2CCOCC2)ccc1F	0.33	1	1.1	1	4.1
O=C(CCNS(=O)(=O)c1ccc(Br)s1)NC1CCCC1	-0.75	2.1*	13.1	0.9	-108.2
CN(C)S(=O)(=O)c1ccc(N2CCCC2)c(C(=O)NCc2ccc(Cl)cc2)c1	0.02	0.8	26.6	0.7	17.0
CCc1ccc(C(=O)c2oc3nc(C)cc(C)c3c2N)cc1	0.18	.	.	.	.
COC(=O)c1ccccc1NC(=O)C1CCCN(S(=O)(=O)c2ccc(F)cc2)C1 (stereo not drawn)	0.85	0.2	90.3*	0.1	79.7*
O=C(Cc1cccs1)NCCn1ccc2ccccc21	.	0.8	73.1*	0.3	17.9
